Rows were chosen to be rich in hits. Some 11% of all compounds tested hit in one or more screens of this group.
HP1b chromo inh: HP1-beta chromodomain-methylated histone interaction inhibition. 390,000 compounds, 0.56% hits. AlphaScreen HP1-beta / biotin-H3K9me3 peptide binding. P83916. Potency, µM (titrated, usually from 114 µM), most hits filed as inhibitors. AID 540317; further: nearly all actives have a fitted effect of over 70% in size
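HP1-beta protein (50 nM final) preincubated 30 min at room temperature with biotinylated H3(1-18)K9me3 peptide (50 nM) in PBS pH 7.4, 0.01% Tween-20, then compound added for 30 min. AlphaScreen streptavidin donor/nickel chelate acceptor beads (10 ug/mL final), 30 min dark, luminescence read.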
PI5P4K alpha inh: PI5P4K alpha (human) kinase inhibition. 330,000 compounds, 1.2% hits. AID 652105. PI5P4Kalpha enzyme, ADP-Glo luminescence, 60 min; hits give low values. P48426. max response, %; active means max response of -50% or lower; inconclusive means between -30% and -50%; inactive means -30% or higher; further: value at the top dose of about 77 µM
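PI5P4Kalpha ADP-Glo assay; 5 microM ATP final; 60 min RT reaction; HEPES pH 7.4/EGTA/CHAPS, 5% DMSO; controls lacking substrate or enzyme; luminescent end-point.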
JMJD2A Tudor: JMJD2A Tudor domain (human) inhibition; O75164; AlphaScreen JMJD2A-Tudor / H3K4me3 peptide binding; Potency, µM (highest dose often 114 µM), hits mostly inhibitors; 390,000 compounds, 4.4% hits; AID 504339; further: nearly all actives have a fitted effect of over 50% in size
L3MBTL1 inh: inhibitors of human L3MBTL1. 230,000 compounds, 0.66% hits. AID 485360. AlphaScreen L3MBTL1–H3K9me1 peptide binding. Q9Y468. Potency, µM (top dose mostly 57.1 µM), most hits filed as inhibitors; further: nearly all actives have a fitted effect of over 60% in size
Target sequence (Q9Y468 whole entry, looked up): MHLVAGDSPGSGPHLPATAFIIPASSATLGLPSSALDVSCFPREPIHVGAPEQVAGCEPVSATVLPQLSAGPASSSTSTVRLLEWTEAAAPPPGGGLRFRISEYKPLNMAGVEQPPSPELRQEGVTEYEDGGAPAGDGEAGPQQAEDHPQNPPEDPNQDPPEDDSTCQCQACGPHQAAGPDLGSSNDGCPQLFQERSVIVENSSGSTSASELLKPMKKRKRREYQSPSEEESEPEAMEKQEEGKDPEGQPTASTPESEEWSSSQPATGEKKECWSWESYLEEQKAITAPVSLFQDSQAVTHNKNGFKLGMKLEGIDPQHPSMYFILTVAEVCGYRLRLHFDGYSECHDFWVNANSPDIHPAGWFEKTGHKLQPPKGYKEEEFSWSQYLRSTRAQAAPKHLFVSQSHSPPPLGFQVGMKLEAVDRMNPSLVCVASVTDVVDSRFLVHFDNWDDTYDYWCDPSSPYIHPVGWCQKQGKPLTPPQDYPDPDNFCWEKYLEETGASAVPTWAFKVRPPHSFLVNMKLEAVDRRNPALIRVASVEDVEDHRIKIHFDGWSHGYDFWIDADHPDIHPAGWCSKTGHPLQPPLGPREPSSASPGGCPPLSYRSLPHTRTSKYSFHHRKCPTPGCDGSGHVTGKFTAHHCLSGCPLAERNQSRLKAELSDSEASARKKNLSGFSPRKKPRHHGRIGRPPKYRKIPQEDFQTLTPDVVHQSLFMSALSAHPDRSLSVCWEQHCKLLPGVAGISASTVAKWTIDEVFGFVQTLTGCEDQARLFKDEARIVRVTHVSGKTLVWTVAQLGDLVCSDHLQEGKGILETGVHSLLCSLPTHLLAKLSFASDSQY
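First, the protein-peptide complex forms for 30 min at room temperature (L3MBTL1 50 nM, biotinylated H3K9me1 peptide 75 nM). Next, compounds are pin-transferred and incubated 30 min. Finally, AlphaScreen beads are added and read after 30 min.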
BAZ2B block: BAZ2B (human) inhibition; Q9UIF8; 360,000 compounds, 4.4% hits; AlphaScreen BAZ2B-H3K14Ac peptide displacement; Potency, µM (series often up to 114 µM), most hits filed as inhibitors; further: nearly all actives have a fitted effect of over 60% in size
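BAZ2B (50 nM) with biotin-H3(5-23)K14Ac peptide (50 nM) in PBS pH 7.4, 0.01% Tween-20, preformed 30 min, then compound 30 min at room temperature; top concentration 110uM. AlphaScreen streptavidin donor/nickel chelate acceptor beads (10 ug/mL final), 20 min dark, signal read.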
G9a inh: inhibitors of human histone lysine methyltransferase G9a; Q96KQ7; G9a H3K9 monomethylation, AlphaScreen, 2 h; Potency, µM (series often up to 102 µM), usual class: inhibitors; 350,000 compounds, 8.8% hits; AID 504332; further: nearly all actives have a fitted effect of over 75% in size
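Signal arises when biotinylated H3K9 peptide, once monomethylated, bridges streptavidin donor and antibody-captured acceptor beads. Enzyme at 20 nM was preincubated 15 min with test compounds; peptide 500 nM and SAM 20 uM then reacted for 2 h.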
Hits are given with their value; i = inactive; ? = inconclusive; nt = no result given; ! = not confirmed by another sample; [ ] = remark or other dose. Unless noted, the call rests on the fitted dose curve; in most records, active means well fitted inhibition curve with a large enough effect; inconclusive means small, poorly fitted or top-dose-only effect; inactive means no such curve, though single readings can be large or run the other way.

SMILES	HP1b chromo inh	PI5P4K alpha inh	JMJD2A Tudor	L3MBTL1 inh	BAZ2B block	G9a inh
CCN(CC)CCCOc1nc(C)nc2c1oc1ccccc12	i	i	i	i	?	35µM
COc1cccc(/C=C2/C(=O)NN(c3ccc(Br)cc3)C2=O)c1O	i	i	?	i	?	nt
C=CCn1c(-c2cccn(Cc3cccc(Cl)c3)c2=O)n[nH]c1=S	i	nt	20µM	i	i	11.2µM
COc1ccc2c(c1)-c1nc(NC(=O)c3cccs3)sc1CC2	i	i	i	i	i	?
O=c1[nH]cnc2c1ncn2-c1ccc(Cl)cc1	i	i	i	nt	nt	nt
Cc1[nH]nc2c1C1(C(=O)Nc3ccc([N+](=O)[O-])cc31)C(C#N)=C(N)O2 (stereo unspecified)	i	-56.3	i	nt	i	?
CC1CCCN(CCOc2ccc3ccccc3c2Br)C1 (stereo unspecified)	?	i	?	i[11.4 µM]	22µM	?
O=c1[nH][nH]c2cc(=O)n(-c3ccc(Cl)cc3)nc12	i	i	?	?	50µM	40µM
Cc1c(N=Cc2cc(Br)cc(Br)c2O)cccc1C(=O)O	i	-58	i	i	i	i
O=C1C2C(C(=O)N1/N=C/c1cc(Br)cc([N+](=O)[O-])c1O)C1C=CC2C12CC2 (stereo unspecified)	?	?	79µM	i	?	?
O=C1NC(=Nc2cccnc2)S/C1=C/c1ccc(F)cc1	i	i	i	nt	i	i
CCOc1ccc(C(=O)Nc2cc(-c3nc4ccccc4[nH]3)ccc2Cl)cc1[N+](=O)[O-]	i	i	79.4µM	i	i	?
CCCCn1c(SCN2C(=O)c3ccccc3C2=O)nc2cc(S(N)(=O)=O)ccc21	i	i	i	i	i	40µM
O=S(=O)(c1ccc(Cl)s1)N1CCN(C/C=C/c2ccccc2)CC1	?	i	1µM	i	?	14.1µM
CCSCc1nnc(SCC(=O)c2ccc(OC)cc2)n1C	i	i	50.1µM	i	i	?
CC1(c2ccc3c(c2)OCO3)NC(=O)N(CC(=O)c2ccc[nH]2)C1=O (stereo unspecified)	i	i	i	i	i	?
Cc1nc2nc(C)c(CCC(=O)NCc3ccccc3)c(C)n2n1	i	nt	i	nt	i	i
COc1cccc(N2CCN(C(=O)c3ccc(CS(=O)c4ccc(Cl)cc4)o3)CC2)c1 (stereo unspecified)	i	i	i	nt	?	i
Cc1ccc2oc(=O)c3cc(C(=O)N4CCN(c5ccccc5)CC4)sc3c2c1	i	nt	i	nt	i	i
O=C(/C=C/c1cc[n+](CC(=O)c2ccc3cccc4c3c2CC4)cc1)c1ccc2cccc3c2c1CC3	i	-69	i[11.4 µM]	nt	?	40µM
COc1ccc(NC(=O)CSc2nnc(Cc3cccn3C)n2-c2ccc(F)cc2)cc1	i	i	i	i	?	71µM
CCOc1cc(CNC(=O)c2ccc3nc(CCc4ccccc4)oc3c2)ccc1OC	i	nt	i	nt	i	i
Cc1ccc(CN(C(=O)c2ccc(OCC(C)C)cc2)c2ccccn2)o1	i	nt	i	nt	i	i
Cc1cccc(CNC(=O)c2ccc(Cn3c(SCc4ccccc4)nc4cccnc43)cc2)c1	i	nt	i	nt	i	i
CC1CCC(Nc2nc3c(-c4cccc(C(F)(F)F)c4)nnn3c3ccccc23)CC1 (stereo unspecified)	i	nt	i	nt	i	i
SMILES	HP1b chromo inh	PI5P4K alpha inh	JMJD2A Tudor	L3MBTL1 inh	BAZ2B block	G9a inh
Cc1ccc(S(=O)(=O)NC2OC(=O)C(Cl)=C2Cl)cc1 (stereo unspecified)	i	i	i	nt	79.4µM	?
O=[N+]([O-])c1cccc(C2CC(c3ccccc3)=NN2c2ccccc2)c1 (stereo unspecified)	?	i	28µM	i	?	32µM
CC(/C=C/c1ccccc1F)=N\NC(=O)c1ccc(Cl)cc1	i	-68	22µM	i	i	i[0.501 µM]
COc1cc(C(c2c(O)cc(C)[nH]c2=O)c2c(O)cc(C)[nH]c2=O)ccc1O	i	i	i	nt	i	i
Cc1nn(-c2ccc(N3CCOCC3)nn2)c(C)c1CCC(=O)NCc1ccc(Cl)cc1	i	nt	i	nt	i	i
CCN(CC)P(=O)(Nc1ccc(C)cc1Br)c1ccc(N(C)C)cc1NC(=O)c1ccco1 (stereo unspecified)	?	i	40µM	nt	?	40µM
CSc1ccc(CCNC(=O)C2CCN(c3nc4ccccc4nc3C(F)(F)F)CC2)cc1	i	nt	i	nt	i	i
c1ccc(CCNCC2COc3ccccc3O2)cc1 (stereo unspecified)	i	i	i	nt	i	i
CCCCCc1nnc(NC(=O)Cc2ccc([N+](=O)[O-])cc2)s1	i	i	i	i	i	44.7µM
O=C(Cn1ccnc1)c1ccc(O)c(O)c1	i	i	22µM	?	56µM	?
Cc1n[nH]c(=O)nc1N/N=C/c1ccco1	i	i	?	nt	25µM	i
CCOC(=O)C1=C(C)N=c2s/c(=C\c3ccc(OCC(=O)O)cc3)c(=O)n2C1c1ccccc1 (stereo unspecified)	i	?	i	i	?	i[12.7 µM]
Cc1cc(NC(=O)c2ccoc2C)no1	i	i	i	i	i	5.01µM
C=CCc1cc(Cl)ccc1OCCN1CC(C)OC(C)C1 (stereo unspecified)	?	i	2.2µM	i	?	4.5µM
O=C(CN1CCCN(S(=O)(=O)c2ccc(Br)cc2)CC1)Nc1cccc(C(F)(F)F)c1	i	nt	i	nt	i	?
CC(=O)Nc1ccc(C(=O)N2CCCc3ccccc32)cc1	i	i	i	i	i	i
O=C(NNC(=O)c1cccnc1SCc1cccc([N+](=O)[O-])c1)c1cccnc1	i	i	i	i	i	35µM
CN(C)S(=O)(=O)c1ccc(N2CCCC2)c(C(=O)Nc2ccccc2F)c1	i	i	i	i	i	?
Cc1cc(C)cc(NC(=O)CC(C)n2nc(C)cc2C)c1 (stereo unspecified)	i	nt	i	nt	i	i
Cc1nn(S(=O)(=O)c2ccc(C(C)(C)C)cc2)c(C)c1S(=O)(=O)N1CCCCCC1	i	nt	i	nt	i	i
C[C@H]1CC2C3CCC4=CC(=O)C=C[C@]4(C)[C@@]3(Cl)[C@@H](O)C[C@]2(C)[C@@]1(O)C(=O)CO (stereo partly specified)	nt	nt	nt	nt	nt	i
CN(C)c1nc(-c2ccc3c(c2)OCO3)nc2ccccc12	nt	nt	nt	nt	nt	i[0.501 µM]
C/C(N)=C(/C#N)C(=O)CSc1nnc(Nc2c(C)cccc2C)s1	?	-100	56µM	i	i	32µM
Cc1cccc(Nc2nc(N)c(C#N)c(CC#N)c2C#N)c1	i	-54	i	i	i	i
Cc1cc(C)cc(NC(=O)c2cc(S(=O)(=O)N3CCC(C)CC3)cn2C)c1	i	nt	i	nt	i	i
O=C(O)CCC(=O)N1CCCC1C(=O)O (stereo unspecified)	nt	nt	nt	nt	nt	i

Screens deposited in PubChem BioAssay by National Center for Advancing Translational Sciences (NCATS).
